Compound activity (PubChem BioAssay)
These entries were drawn from the full list.
aSyn UTR act: Activators via SNCA 5'UTR binding, MLPCN; alpha-synuclein 5'UTR reporter, activators screen; AID 1814, 2009; 300,000 tested, 7.1% active; activity score, % (tested at 7.5 µM), hits read low; in the data active means activity score below about -60%
The depositor's hits bear a star.

SMILES | aSyn UTR act
Cc1cc(C(=O)CSc2ccc(Cl)cc2)cc(C)c1OC(=S)N(C)C | -179*
O=c1cc(-c2ccc(O)cc2)oc2ccc(O)cc12 | -151*
CCCc1cc2c(=O)c(-c3ccc4c(c3)OCCO4)coc2cc1OS(C)(=O)=O | -222*
O=C(c1ccc(Cl)cc1)N1CCCCC(Sc2nnc(-c3ccc4c(c3)OCO4)o2)C1=O (stereo not drawn) | 92
O=C(Nc1ccc(N=Nc2ccccc2)cc1)c1ccccc1Cl | -170*
CCOc1ccc2[nH]c(C(=O)N/N=C/c3ccc(OC)cc3)cc2c1 | 76
O=C(Nc1nc2ccccc2[nH]1)c1ccc(Cl)cc1 | 66
Nc1c(-c2cccc(Cl)c2)cnn1-c1ccccc1 | -122*
O=S(=O)(c1ccccc1)n1ccc(-c2cnc(-c3ccccc3)s2)n1 | -131*
COc1ccc(-n2ncc3c(NCc4ccco4)ncnc32)cc1 | -162*
O=C(NN=C1CCN(Cc2ccccc2)CC1)c1ccccc1 | -88*
CCc1cccc(NC(=O)c2ccc(Br)o2)c1 | -116*
CCSc1nnc(-c2c[nH]c3ccccc23)o1 | -104*
CCOc1ccc(/C=C/C(=O)CCC(=O)O)cc1 | -79*
COc1ccc2c(c1)C(C)=CC(C)(C)N2S(=O)(=O)c1ccc(Br)cc1 | -86*
NNC(=O)c1[nH]c2ccc(Cl)cc2c1-c1ccccc1 | 77
O=C(NCCOc1ccccc1Cl)c1cc(F)c(F)cc1Cl | -123*
C=CCn1c(=O)c2ccccc2n2c(SCc3nc4ccccc4s3)nnc12 | -97*
O=C(COc1ccccc1)n1nc(-c2ccc(Cl)cc2)nc1NCc1ccco1 | -132*
Oc1[nH]c2ccc(Br)cc2c1N=Nc1ccc(C(F)(F)F)cn1 | -68*
CCn1ncc(NC(=S)Nc2ccc3c(c2)OCO3)c1C(N)=O | -180*
CN(C)c1ccc(/C=C/C(=O)c2cc(Cl)ccc2O)cc1 | -96*
CNC(=O)C1CCN(S(=O)(=O)c2c(C)noc2/C=C/c2ccccc2F)CC1 | -69*
O=C(Nc1ccccn1)c1ccc2ccccc2c1O | -144*
NC(=O)C1CCN(c2ncnc3c(-c4ccccc4)nsc23)CC1 | -112*
SMILES | aSyn UTR act
CCN(CC)C(=S)SCC(=O)c1ccc(F)cc1 | -133*
Nc1c(-c2ccc(Cl)cc2)cnn1-c1cccc([N+](=O)[O-])c1 | -134*
S=C(c1ccc(-c2ccc(Cl)cc2Cl)o1)N1CCCC1 | -140*
Cc1ccc(-c2cc3nc(C)cc(C)n3n2)cc1 | -109*
CN(C)c1ccc(/C=N/c2cc(-c3ccccc3)nn2-c2ccccc2)cc1 | -133*
Nc1c(C(=O)c2ccccc2)oc2ccc([N+](=O)[O-])cc12 | -110*
CCC(C)OC(=O)c1[nH]c2c(c1C)C(=O)CC(c1ccc(N(C)C)cc1)C2 (stereo not drawn) | -92*
O=C(CSc1nccn1-c1ccccc1)c1ccc(Cl)cc1 | -111*
COc1cccc(NC(=O)Nc2cc(C)ccc2F)c1 | -73*
COCc1cc(=O)n2[nH]c(-c3ccc(C)cc3)cc2n1 | -128*
Cc1cc(/C=C(\C#N)C(=O)NCC2CCCO2)c(C)n1-c1ccc(Cl)cc1 (stereo not drawn) | -267*
CCOc1ccc(/C=C2/SC(=O)NC2=S)cc1 | -95*
Oc1ccc(-c2[nH]ncc2-c2ccc(Cl)cc2)c(O)c1 | -62*
CC(=O)c1ccc(N/N=C2/CCCNC2=O)cc1 | -74*
Cc1ccc2nc(-c3ccc(NC(=O)COC(=O)c4ccc(=O)[nH]c4)cc3)sc2c1 | -67*
COc1cccc2oc(-c3ccco3)cc(=O)c12 | -94*
CSc1nc2sc(-c3ccccc3)cc2c(=O)n1N | -74*
O=C(OCC(=O)N1CCN(c2ccccc2)CC1)c1ccccc1[N+](=O)[O-] | -141*
Cn1c(=O)c(C(=O)NC2CCCCCC2)c(O)c2ccccc21 | -72*
Cc1ccc(C(=O)c2cc([N+](=O)[O-])ccc2N2CCCCC2)c(C)c1 | 69
O=C(NCCSCc1ccco1)Nc1ccc(Cl)cc1 | -134*
O=C1C(C=NCc2ccccn2)=C(O)c2ccccc21 | -106*
c1ccc(CN2CCN(C3=Nc4cccc5cccc3c45)CC2)cc1 | -101*
C/C(=N\NC(=O)CSCc1ccccc1Cl)c1cc(O)ccc1O | 62
N/C(Cc1cccs1)=N\OC(=O)COc1ccc(Br)cc1Cl | -163*
SMILES | aSyn UTR act
COc1cc(/C=N/NC(=O)c2cc(C)oc2C)ccc1OCc1ccccc1 | -102*
O=C(/C=C/Nc1ccccc1Br)c1ccccn1 | 114
CCOc1ccc(N(CC(=O)Nc2ccc(C)cc2)S(C)(=O)=O)cc1 | -113*
N#C/C(=C(\O)c1ccco1)c1ccccn1 | -91*
Nc1nc(N)nc(COc2ccccc2)n1 | -106*
CN1/C(=C/C(=O)c2nc(S(C)(=O)=O)ncc2Cl)C(C)(C)c2ccccc21 | 57
CN(C)c1ccc(/C=N/Nc2nc3ccccc3o2)cc1 | 67
Cc1ccc2nc(-c3ccc(NC(=O)C(C)Sc4nncs4)cc3)sc2c1 (stereo not drawn) | 61
CCOc1ccc(N/C=C/C(=O)c2ccc(OC)c(OC)c2)cc1 | -175*
O=C(Nc1nnc(-c2ccccc2)o1)NC1CCCCC1 | -80*
O=C(NC1CCCCCCC1)c1cc(F)c(F)cc1Cl | -81*
CN(C)c1ccc(/C=C(\C#N)c2ccccn2)cc1 | 102
O=C1C(C=Nc2ccccc2O)=C(O)c2ccccc21 | -186*
O=C(c1ccc2c3n(nc2c1)-c1ccccc1CO3)N1CCOCC1 | -114*
COc1ccc(C2C(C(=O)Nc3cc(OC)c(OC)c(OC)c3)c3ccccc3C(=O)N2C)cc1 (stereo not drawn) | 98
C=CCSc1nnc(-c2ccc(Cl)cc2Cl)o1 | -78*
O=C(Nc1ccc2c(c1)OCO2)c1ccc(COc2ccc3c(c2)CCC3)o1 | -76*
COc1ccc(-c2ccc(OC)cc2)cc1 | -120*
Cn1cccc1/C=C1\SC(=O)N(c2ccc(O)cc2)C1=O | -144*
COc1ccccc1C(=O)Nc1ccc(NC(=O)c2ccco2)cn1 | -80*
Fc1cccc(CSc2nnc3c(n2)[nH]c2ccccc23)c1 | -142*
Cc1ccc(NC(=O)Nc2ccc3c(c2)OCO3)cc1F | -109*
CCN(CC)c1ccc(/C=C/c2cccc[n+]2C)c(OC)c1 | 59
COc1cccc(NC(=O)c2c(C)nn(-c3ccccc3)c2Cl)c1 | -137*
CN(C)S(=O)(=O)c1ccc(C(=O)NCCSc2ccccc2)cc1 | -115*
SMILES | aSyn UTR act
CCN(Cc1ccccc1)C(=O)CCCOc1ccccc1 | -91*
O=C(Nc1nc2c(Cl)cccc2s1)c1ccc(Br)o1 | -131*
N/C(=N\OC(=O)c1cccc(Br)c1)c1ccncc1 | -138*
CCn1c(C)nc2cc(C(=O)NNC(=S)Nc3ccccc3OC)ccc21 | -74*
CC(=O)c1sc(NC(=O)COc2ccccc2)nc1C | -109*
O=C(N/N=C/C(Br)=C/c1ccccc1)NC1CCCCC1 | -85*
CCOC(=O)C(CC)(CC)C(=O)/C=C/c1ccc(Br)cc1 | -92*
